Bioassay records (PubChem BioAssay)
Apoferritin bind: qHTS Assay for Identification of Novel General Anesthetics. Ferritin light chain (Equus caballus), P02791. apoferritin/1-aminoanthracene competitive binding, fluorescence. Potency, µM (top dose mostly 77.5 µM), for inactives: top-dose activity change, negative = displacement, most hits filed as inhibitors. hit rate 0.074% among 350,000. AID 485281, 2010; also: potency is read from the fitted curve at half-maximal effect; % is scaled to controls: 0 for no effect and ±100 for the full control effect; nearly all actives have a fitted effect of over 20% in size
Target sequence (P02791 2-175 limits assumed): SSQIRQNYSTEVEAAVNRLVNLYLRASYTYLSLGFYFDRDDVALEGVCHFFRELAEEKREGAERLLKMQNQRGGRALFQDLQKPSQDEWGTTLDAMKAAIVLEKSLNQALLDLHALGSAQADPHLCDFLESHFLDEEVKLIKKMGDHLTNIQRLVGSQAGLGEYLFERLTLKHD
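Probe: 1-aminoanthracene (50% saturated, PBS). Protein: horse-spleen apoferritin, 10 uM. Incubation: 10 min, room temperature. Detection: 380 nm excitation, 535 nm emission. Analysis: normalized response, four-parameter Hill.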
CBFb-RUNX1 inh: qHTS Assay for Compounds Blocking the Interaction Between CBF-beta and RUNX1 for the Treatment of Acute Myeloid Leukemia. Runt-related transcription factor 1 (Homo sapiens) + Core-binding factor subunit beta …. AlphaScreen CBFb-His/RUNX1-biotin binding, biochemical. Potency, µM (highest dose often 59.8 µM), for the others: at the highest dose activity, negative = inhibition, actives largely listed as inhibitors. 230,000 tested, under 10 active. AID 1477, 2009; also: % of control where 0% means no effect
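AlphaScreen binding: CBFb-His and RUNX1-biotin (30 nM each) preincubated 20 min, compound added for 15 min, then nickel and streptavidin beads for 90 min, all at room temperature. Disruption of the interaction by any mechanism counts as activity.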
N370S GC mod: qHTS Assay for Inhibitors and Activators of N370S glucocerebrosidase as a Potential Chaperone Treatment of Gaucher Disease. Potency, µM (doses to about 59.4 µM), for the others: at the top dose activity change, negative = inhibition, most hits filed as inhibitors. AID 2101, 2009. N370S GC spleen homogenate, 4MU-glucoside fluorescence. hit rate 0.092% among 330,000. Lysosomal acid glucosylceramidase (Homo sapiens), P04062;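 also: potency is read from the fitted curve at half-maximal effect; 0% = full enzyme activity and -100% = no enzyme basal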
GRP78 ERSR act: qHTS for Inducers of the Endoplasmic Reticulum Stress Response (ERSR) in Human Glioma: qHTS; U87-MG GRP78 promoter luciferase reporter, 16 h; Potency, µM, for inactives: at the highest dose activation, actives largely listed as activators; hit rate 0.02% among 420,000; AID 602332, 2012; also: potency is read from the fitted curve at half-maximal effect; series mostly up to about 76 µM; % of control where 0% means no effect; nearly all actives have a fitted effect of over 35% in size
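ERSR induction read as luciferase luminescence (Bright-Glo, 10 min at room temperature) in stably transfected human U87-MG glioma cells exposed to compounds for 16 h, using GRP78 as sensor.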
ClpP mod: qHTS Assay for Activators of ClpP; ATP-dependent Clp protease proteolytic subunit (Bacillus subtilis (strain 168)), P80244; purified B. subtilis ClpP, FRET peptide cleavage, 20 min; Potency, µM (highest dose often 57.5 µM), for the others: at the top dose activity change, negative = active; hit rate 1.9% among 340,000; active = well fitted falling curve with a large enough effect; inconclusive = small, poorly fitted or top-dose-only effect; inactive = no such curve, though single readings can be large or run the other way; also: potency is read from the fitted curve at half-maximal effect; the source files actives as falling curves though it sought activators and does not explain the sign; nearly all actives have a fitted effect of over 65% in size
Target sequence (P80244 whole entry, looked up): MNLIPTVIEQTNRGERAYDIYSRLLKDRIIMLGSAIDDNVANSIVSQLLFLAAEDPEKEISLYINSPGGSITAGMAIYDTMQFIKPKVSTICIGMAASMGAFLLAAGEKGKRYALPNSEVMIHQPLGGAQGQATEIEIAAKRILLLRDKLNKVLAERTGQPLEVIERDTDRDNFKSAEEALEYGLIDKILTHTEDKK
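Buffer: 100 mM Tris/HCl pH8, 100 mM KCl, 0.05% low protease BSA, 2.5% glycerol, 0.01% Tween-20. ClpP 10 microg/mL final; 20 min RT; delta FRET normalized to ADEP and DMSO controls.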
Integrin act MD: qHTS for Activators of Integrin-Mediated Alleviation for Muscular Dystrophy. alpha7betagal myoblasts, beta-gal FDG fluorescence, 48 h. hit rate 0.064% among 350,000. Potency, µM (doses to about 38.3 µM), for the others: at the highest dose activation, hits mostly activators;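 also: potency is read from the fitted curve at half-maximal effect; 100% = response of the positive control SU9516; nearly all actives have a fitted effect of over 60% in size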
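alpha7betagal+/- myoblasts (passage 13, 250/well) treated 48 h at 37C with compounds at 1:260 dilution of DMSO stock. Lysed, then beta-galactosidase activity read as FDG fluorescence (ex 480/em 540) after 30 min, with pre-read for autofluorescence.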
* marks the source's active call; other numbers are inactive results; ? = inconclusive; / = no result given; [ ] = dose if it differs, or a comment. The entries come from a sample that favours hits as a whole. Unless noted, calls follow the shape of the dose curve; as a rule, active = well fitted curve in the direction sought with a large enough effect; inconclusive = small, poorly fitted or top-dose-only effect, or another doubt; inactive = no such curve, though single readings can be large; an effect the other way counts as inactive or inconclusive.

SMILES	Apoferritin bind	CBFb-RUNX1 inh	N370S GC mod	GRP78 ERSR act	ClpP mod	Integrin act MD
O=C(Cn1ccc2ccccc2c1=O)NCCC(=O)Nc1cccc(Cl)c1	-7%	/	-1%	-3%	18µM*	8%
Cc1c(C(=O)O)oc2c3c(ccc12)OCCO3	-1%	1%	5%	-3%	18µM*	-6%
CC(C)Oc1ccc(CCC(=O)N/N=C/c2ccc3c(c2)OCO3)cc1	0%	/	-12%	-2%	/	-14%
O=C(NC1CCN(Cc2ccccc2)C1)c1cnn(-c2ncc3c(n2)-c2ccccc2CC3)c1C1CC1 (stereo not drawn)	/	/	/	-3%	/	/
Cc1ccc(C(=O)Nc2cccc(-c3nc(CNC(=O)c4cccc(C)c4C)c(C)o3)c2)s1	/	/	/	-6%	/	/
CNC(=O)Cn1ncc2c3ccccc3n(C)c2c1=O	5%	/	-1%	-1%	4%	-4%
CN1CCCC(CN(C)C(=O)c2cnn(-c3nccc(-c4ccccc4C(F)(F)F)n3)c2C2CC2)C1 (stereo not drawn)	/	/	/	-3%	/	/
COc1ccccc1N1CCN(c2nc(CNC(=O)C3CCOC(C)(C)C3)nc3ccccc23)CC1 (stereo not drawn)	/	/	/	-4%	/	/
Cc1cc(=O)oc2cc(OC(C)C(=O)N3CCOCC3)ccc12 (stereo not drawn)	-6%	0%	4%	1%	14µM*	-4%[7.66 µM]
COc1cccc(-c2cc(C(F)(F)F)nc(NCc3ccc(F)cc3)n2)c1	-9%	/	/	-2%	28µM*	/
CC(C)C1N=C2c3ccccc3N=C(SCC(=O)NCc3ccccc3Cl)N2C1=O (stereo not drawn)	-2%	/	/	-5%	4%	/
CC[N+](C)(C)c1ccc(/C=C/c2ccncc2)cc1	/	/	/	-3%	0%	/
Cc1ccc(C(=O)Nc2cnn(-c3ccc(C(=O)NCc4nc(-c5ccccc5)n[nH]4)cc3)c2)c(C)c1	/	/	/	-3%	/	/
CCOC(=O)C1CCCN(C(=O)CCC(=O)Nc2ccc3nc(N4CCOCC4)cc(C)c3c2)C1 (stereo not drawn)	4%	5%	5%	0%	8.9µM*	-20%
COc1cc(-c2nc3ccccn3c2/N=C/c2cccc(F)c2)ccc1O	111%	12%	-25%	-3%	-14%	-17%
O=C(Nc1ccccc1)c1ccccc1N=Cc1ccccc1O	66%	7%	22%	-1%	35µM*	24%
CC1CCN(C(=O)COC(=O)c2cc(Cl)cc(Cl)c2N)CC1	9%	13%	?	3%	28µM*	13%
COc1ccc2oc(C(=O)OCC(=O)Nc3ccc(OC)c(S(N)(=O)=O)c3)c(C)c2c1	/	/	-4%	2%	28µM*	-10%
CNc1c(Br)cc(C(O)C2=CCc3ccccc32)cc1Br (stereo not drawn)	/	/	/	-3%	-1%	/
Cc1ccc2c(c1)CN(CCNC(=O)c1cc3ccccc3oc1=O)CC(C)O2 (stereo not drawn)	/	/	/	-2%	/	/
COc1ccccc1Cc1c(-c2ccc(F)cc2)nc2c(C)cc(Br)cn12	/	/	/	35µM*	-2%	/
COc1ccc(C(=O)N2CCN(c3ccc(N4CCOCC4)nn3)CC2)cc1OC	/	/	?	-2%	25µM*	10%
CCOC(=O)c1[nH]c2ccc(OC)cc2c1NC(=O)CCN1CCC(C)CC1	15%	-1%	0%	-5%	28µM*	5%
COc1ccc(Cn2c(SCc3ccc(C(=O)NCc4ccccc4F)cc3)nc3cccnc32)cc1	-12%	/	/	-5%	32µM*	/
COC(=O)c1c(NC(=O)C2COc3ccccc3O2)sc2c1CCN(Cc1ccccc1)C2 (stereo not drawn)	-9%	-7%	1%	-5%	20µM*	-12%
SMILES	Apoferritin bind	CBFb-RUNX1 inh	N370S GC mod	GRP78 ERSR act	ClpP mod	Integrin act MD
Cc1ccc(-c2ccc(=O)n(CC(=O)N3CCN(c4cccc(C)c4)C(C)C3)n2)cc1 (stereo not drawn)	25µM*	-7%	3%	-2%	-2%	3%
CCOC(=O)c1ccccc1NC(=O)N(C(C)C)C1CCN(C(C)=O)CC1	-18%	/	/	-2%	28µM*	/
O=c1c2ccccc2nnn1Cc1ccccc1Cl	14µM*	8%	-6%	0%	-2%	18%
COc1cc2c(cc1OC)C1=NC(=O)CN1C(SCc1ccc(C)cc1)=N2	-16%	20%	6%	-1%	20µM*	0%
COc1cccc(CNC(=O)c2ccc(CS(=O)c3ccccc3)o2)c1 (stereo not drawn)	-9%	/	1%	0%	-1%	-3%
Cc1ccc(-c2cc(-c3ccc(F)cc3)c(C#N)c(N)n2)o1	66%	1%	11%	-2%	/	-5%
Cc1cccc(-n2cc(-c3ccccc3)c3c(N4CCC(C)CC4)ncnc32)c1	-12%	/	/	-1%	28µM*	/
COc1cc(-c2nc(-c3ccccc3)c(-c3cccs3)[nH]2)cc(OC)c1O	-9%	-19%	/	-5%	28µM*	-4%
Nc1[nH]c(=O)nc2nnsc12	/	/	/	-2%	-4%	/
COCCCn1c(C(=O)N2CC(C)OC(C)C2)cc2c(=O)n3cccc(C)c3nc21 (stereo not drawn)	42%	/	?	-3%	3%	-14%
CCC(C)C(NC(N)=O)C(=O)Nc1ccc(C)c(Cl)c1 (stereo not drawn)	0%	1%	8%	-6%	28µM*	0%
CCCCc1nc2ccccc2c(N)c1CCC (tested in a mixture with another compound)	-4%	-5%	25%	-7%	?	11µM*
CCc1nc2cc(C(=O)N3CCCN(C=O)CC3)cc(NC(=O)c3ccccc3OC)c2n1C	/	/	/	-1%	/	/
COc1cccc(CNC(=O)c2c(OC)cc(=O)n3c2CCN(C(=O)c2ccoc2C)CC3)c1	/	/	/	0%	/	/
COCCn1c(=NC(=O)c2ccc3c(c2)OCO3)c(C#N)cc2c(=O)n3cccc(C)c3nc21	-9%	3%	12%	/	/	/
COc1cccc(Cc2nc3cccnc3n2C2CCN(C(=O)c3n[nH]c4c3CCCC4)CC2)c1	/	/	/	-2%	/	/
CC(NC(=O)c1cc(F)ccc1F)c1nnc2n1CCN(Cc1ccco1)CC2 (stereo not drawn)	/	/	/	-7%	/	/
Cc1oc(-c2ccccc2NC(=O)C2CCCO2)nc1CNC(=O)c1[nH]c2c(C)ccc(C)c2c1C (stereo not drawn)	/	/	/	-5%	/	/
